# Reference: paper PMC7862700, “An all-to-all approach to the identification of sequence-specific readers for epigenetic DNA modifications on cytosine”
# Tests used:
# Experiment in all cases: DAPPL (digital affinity profiling via proximity ligation, sequencing); 10 mM Tris-HCl pH 7.5, 50 mM NaCl, 1 mM DTT, 4% glycerol, room temperature, 30 min; GST-TFs on glutathione beads, 16-mer random dsDNA library, 0.1% formaldehyde crosslink after washing; high values mean tight binding
# Settings in all cases: protein: recombinant; tags: N-terminal GST; dsDNA, one strand shown
# ELK1 = target: T1, ELK1 (Homo sapiens, UniProt P19419 1-428)
# T1 sequence: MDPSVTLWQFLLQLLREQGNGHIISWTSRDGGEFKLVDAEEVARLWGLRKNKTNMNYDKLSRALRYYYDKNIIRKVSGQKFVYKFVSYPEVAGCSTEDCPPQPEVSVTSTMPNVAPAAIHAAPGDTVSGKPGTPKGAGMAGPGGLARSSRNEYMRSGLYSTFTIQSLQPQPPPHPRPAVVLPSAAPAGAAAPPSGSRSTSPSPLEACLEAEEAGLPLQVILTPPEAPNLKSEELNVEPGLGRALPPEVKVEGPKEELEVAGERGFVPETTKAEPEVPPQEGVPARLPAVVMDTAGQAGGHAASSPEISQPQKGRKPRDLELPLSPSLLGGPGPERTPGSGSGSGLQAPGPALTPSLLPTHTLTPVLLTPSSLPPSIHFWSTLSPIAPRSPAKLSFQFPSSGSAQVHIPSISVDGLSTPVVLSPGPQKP
# In short: (§1)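 Sequencing on an Illumina NextSeq500 followed washing, crosslinking with 0.1% formaldehyde, proximity ligation (BsaI/T4 ligase, 1 h, 37 °C) and PCR amplification of pools that had been incubated for 30 min at room temperature with 200 nmole of a random double-stranded 16-mer DNA library in Tris/NaCl/DTT/glycerol buffer. Each pool held DNA-barcoded human transcription factors, expressed in yeast as GST fusions and captured on glutathione beads, plus a tag-only sample. Binding signal is a hexamer's read frequency for a factor divided by its frequency in the tag-only sample.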
# GABPA = target: T2, GABPA (Homo sapiens, UniProt Q06546 1-454)
# T2 sequence: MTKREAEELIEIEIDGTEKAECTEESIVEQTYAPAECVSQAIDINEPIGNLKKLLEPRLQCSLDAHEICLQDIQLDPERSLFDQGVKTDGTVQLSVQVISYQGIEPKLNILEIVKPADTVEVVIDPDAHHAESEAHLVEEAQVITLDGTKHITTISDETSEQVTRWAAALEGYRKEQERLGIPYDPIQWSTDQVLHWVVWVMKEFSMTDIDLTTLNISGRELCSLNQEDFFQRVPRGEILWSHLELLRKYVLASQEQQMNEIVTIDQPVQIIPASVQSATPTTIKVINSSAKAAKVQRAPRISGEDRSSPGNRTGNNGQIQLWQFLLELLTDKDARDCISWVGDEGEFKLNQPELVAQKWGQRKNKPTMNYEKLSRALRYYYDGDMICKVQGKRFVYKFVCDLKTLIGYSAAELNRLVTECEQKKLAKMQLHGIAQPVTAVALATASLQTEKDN
# In short: as §1
# ERG = target: T3, ERG (Homo sapiens, UniProt P11308 1-479)
# T3 sequence: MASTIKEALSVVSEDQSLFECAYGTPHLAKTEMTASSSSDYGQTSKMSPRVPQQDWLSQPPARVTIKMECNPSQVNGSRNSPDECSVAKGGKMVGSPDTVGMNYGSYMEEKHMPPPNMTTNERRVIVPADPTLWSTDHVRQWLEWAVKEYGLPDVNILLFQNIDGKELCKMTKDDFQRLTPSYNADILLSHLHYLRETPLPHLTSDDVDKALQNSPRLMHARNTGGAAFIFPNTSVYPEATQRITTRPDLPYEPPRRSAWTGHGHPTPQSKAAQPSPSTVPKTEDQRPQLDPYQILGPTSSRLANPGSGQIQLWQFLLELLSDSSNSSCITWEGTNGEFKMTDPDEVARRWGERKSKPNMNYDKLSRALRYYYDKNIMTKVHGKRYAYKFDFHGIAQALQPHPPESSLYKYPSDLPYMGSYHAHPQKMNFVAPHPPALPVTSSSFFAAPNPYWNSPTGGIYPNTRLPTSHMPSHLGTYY
# In short: as §1
# ELF1 = ELF1 (Homo sapiens, UniProt P32519 1-619)
# In short: as §1
# EHF = target: T4, EHF (Homo sapiens, UniProt Q9NZC4 1-300)
# T4 sequence: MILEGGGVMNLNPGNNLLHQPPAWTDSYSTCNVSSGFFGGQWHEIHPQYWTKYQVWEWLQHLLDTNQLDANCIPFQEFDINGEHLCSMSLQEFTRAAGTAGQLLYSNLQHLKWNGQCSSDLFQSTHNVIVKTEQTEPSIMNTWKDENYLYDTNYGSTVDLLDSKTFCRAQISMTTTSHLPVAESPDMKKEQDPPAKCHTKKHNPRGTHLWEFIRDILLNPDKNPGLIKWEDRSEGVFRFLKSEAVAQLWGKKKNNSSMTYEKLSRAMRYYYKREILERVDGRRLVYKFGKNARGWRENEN
# In short: as §1
# SPIB = SPIB (Homo sapiens, UniProt Q01892 1-262)
# In short: as §1
# FEV = target: T5, FEV (Homo sapiens, UniProt Q99581 1-238)
# T5 sequence: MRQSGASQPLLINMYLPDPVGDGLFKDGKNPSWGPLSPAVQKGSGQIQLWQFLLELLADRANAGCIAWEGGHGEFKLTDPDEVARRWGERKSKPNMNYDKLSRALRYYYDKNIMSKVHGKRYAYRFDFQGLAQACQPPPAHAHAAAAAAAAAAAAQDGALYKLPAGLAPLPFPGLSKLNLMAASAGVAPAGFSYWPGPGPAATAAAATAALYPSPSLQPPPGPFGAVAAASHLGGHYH
# In short: as §1
# ETV5 = ETV5 (Homo sapiens, UniProt P41161 1-510)
# In short: as §1
# ELF4 = ELF4 (Homo sapiens, UniProt Q99607 1-663)
# In short: as §1
# ELK4 = target: T6, ELK4 (Homo sapiens, UniProt P28324-2 1-405)
# T6 sequence: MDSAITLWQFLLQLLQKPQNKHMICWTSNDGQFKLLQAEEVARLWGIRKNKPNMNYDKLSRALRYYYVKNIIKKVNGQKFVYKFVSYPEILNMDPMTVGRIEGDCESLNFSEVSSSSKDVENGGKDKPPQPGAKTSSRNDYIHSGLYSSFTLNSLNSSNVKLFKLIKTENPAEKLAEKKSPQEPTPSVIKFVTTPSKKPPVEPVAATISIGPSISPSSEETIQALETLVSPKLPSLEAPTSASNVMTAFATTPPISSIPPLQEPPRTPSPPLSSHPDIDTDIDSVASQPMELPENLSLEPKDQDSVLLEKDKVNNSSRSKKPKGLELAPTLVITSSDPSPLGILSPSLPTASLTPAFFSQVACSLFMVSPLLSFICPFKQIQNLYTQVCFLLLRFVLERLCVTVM
# In short: as §1
# ELF3 = target: T7, ELF3 (Homo sapiens, UniProt P78545 1-371)
# T7 sequence: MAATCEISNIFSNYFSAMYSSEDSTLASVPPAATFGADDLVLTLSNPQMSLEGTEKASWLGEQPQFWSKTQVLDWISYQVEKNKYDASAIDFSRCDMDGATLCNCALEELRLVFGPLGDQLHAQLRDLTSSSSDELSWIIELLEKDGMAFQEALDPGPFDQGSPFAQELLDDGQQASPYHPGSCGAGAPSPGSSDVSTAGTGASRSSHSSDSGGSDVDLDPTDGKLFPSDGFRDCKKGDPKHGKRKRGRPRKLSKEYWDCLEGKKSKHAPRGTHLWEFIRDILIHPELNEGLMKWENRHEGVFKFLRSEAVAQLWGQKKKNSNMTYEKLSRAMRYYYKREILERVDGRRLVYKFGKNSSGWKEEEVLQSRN
# In short: as §1
# ETV1 = ETV1 (Homo sapiens, UniProt P50549 1-477)
# In short: as §1
# ERF = target: T8, ERF (Homo sapiens, UniProt P50548 1-548)
# T8 sequence: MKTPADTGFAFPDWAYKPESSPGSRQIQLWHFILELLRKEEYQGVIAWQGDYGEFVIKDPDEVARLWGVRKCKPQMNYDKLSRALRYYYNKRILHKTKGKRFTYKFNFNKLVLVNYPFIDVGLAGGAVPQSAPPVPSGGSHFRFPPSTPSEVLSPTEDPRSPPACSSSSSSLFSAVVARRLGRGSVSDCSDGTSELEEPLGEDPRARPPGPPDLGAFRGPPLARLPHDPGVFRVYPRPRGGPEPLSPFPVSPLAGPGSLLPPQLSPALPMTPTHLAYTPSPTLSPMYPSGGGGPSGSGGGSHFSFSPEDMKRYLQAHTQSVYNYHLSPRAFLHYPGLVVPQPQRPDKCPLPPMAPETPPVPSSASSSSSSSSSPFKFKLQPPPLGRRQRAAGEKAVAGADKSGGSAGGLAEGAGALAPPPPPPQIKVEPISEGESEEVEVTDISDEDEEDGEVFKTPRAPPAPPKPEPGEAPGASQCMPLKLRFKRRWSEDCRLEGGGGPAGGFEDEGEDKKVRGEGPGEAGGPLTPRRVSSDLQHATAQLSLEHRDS
# In short: as §1
# ETV3L = target: T9, ETV3L (Homo sapiens, UniProt Q6ZN32 1-361)
# T9 sequence: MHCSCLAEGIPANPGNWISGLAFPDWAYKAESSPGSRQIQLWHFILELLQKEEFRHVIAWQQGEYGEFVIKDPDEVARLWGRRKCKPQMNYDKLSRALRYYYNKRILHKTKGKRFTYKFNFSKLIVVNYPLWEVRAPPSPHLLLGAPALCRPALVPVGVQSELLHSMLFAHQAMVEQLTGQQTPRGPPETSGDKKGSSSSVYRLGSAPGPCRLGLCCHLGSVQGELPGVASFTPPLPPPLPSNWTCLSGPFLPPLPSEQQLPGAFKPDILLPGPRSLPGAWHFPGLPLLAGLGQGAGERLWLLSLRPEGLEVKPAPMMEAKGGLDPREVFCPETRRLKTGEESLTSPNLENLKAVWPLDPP
# In short: as §1
# ETS2 = target: T10, ETS2 (Homo sapiens, UniProt P15036 1-469)
# T10 sequence: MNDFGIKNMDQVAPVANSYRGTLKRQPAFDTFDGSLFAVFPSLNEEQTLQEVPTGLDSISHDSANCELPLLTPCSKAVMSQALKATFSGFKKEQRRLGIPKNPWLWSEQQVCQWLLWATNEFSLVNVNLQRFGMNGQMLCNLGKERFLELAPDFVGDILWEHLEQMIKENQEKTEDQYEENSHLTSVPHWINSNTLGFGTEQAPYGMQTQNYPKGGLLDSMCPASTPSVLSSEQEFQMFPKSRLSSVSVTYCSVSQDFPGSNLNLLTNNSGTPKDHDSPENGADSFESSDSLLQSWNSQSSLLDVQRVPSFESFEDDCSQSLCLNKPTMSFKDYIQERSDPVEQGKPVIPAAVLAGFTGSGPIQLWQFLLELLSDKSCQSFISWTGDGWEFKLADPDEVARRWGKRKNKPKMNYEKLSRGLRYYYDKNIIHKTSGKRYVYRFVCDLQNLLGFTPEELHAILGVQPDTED
# In short: as §1
# SPDEF = target: T11, SPDEF (Homo sapiens, UniProt O95238 1-335)
# T11 sequence: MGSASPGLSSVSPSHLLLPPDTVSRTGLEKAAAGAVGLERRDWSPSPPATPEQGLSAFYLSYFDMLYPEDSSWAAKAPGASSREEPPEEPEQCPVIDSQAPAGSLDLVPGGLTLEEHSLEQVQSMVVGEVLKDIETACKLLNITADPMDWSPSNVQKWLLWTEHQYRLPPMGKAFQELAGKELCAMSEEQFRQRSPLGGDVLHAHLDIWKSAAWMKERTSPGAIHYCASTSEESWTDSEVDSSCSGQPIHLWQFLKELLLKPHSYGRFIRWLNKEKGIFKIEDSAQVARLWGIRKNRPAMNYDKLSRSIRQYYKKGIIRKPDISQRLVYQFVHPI
# In short: as §1
# ETV7 = target: T12, ETV7 (Homo sapiens, UniProt Q9Y603 1-341)
# T12 sequence: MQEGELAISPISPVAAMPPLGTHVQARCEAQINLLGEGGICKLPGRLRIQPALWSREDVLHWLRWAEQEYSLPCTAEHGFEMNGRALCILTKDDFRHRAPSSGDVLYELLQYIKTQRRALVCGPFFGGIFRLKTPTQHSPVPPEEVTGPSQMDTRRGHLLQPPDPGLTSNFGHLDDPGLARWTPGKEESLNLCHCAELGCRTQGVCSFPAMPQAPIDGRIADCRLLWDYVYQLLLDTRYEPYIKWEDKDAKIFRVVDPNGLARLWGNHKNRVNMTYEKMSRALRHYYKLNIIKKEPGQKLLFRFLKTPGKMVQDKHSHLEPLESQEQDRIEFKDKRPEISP
# In short: as §1
# ETV3 = target: T13, ETV3 (Homo sapiens, UniProt P41162-2 1-143)
# T13 sequence: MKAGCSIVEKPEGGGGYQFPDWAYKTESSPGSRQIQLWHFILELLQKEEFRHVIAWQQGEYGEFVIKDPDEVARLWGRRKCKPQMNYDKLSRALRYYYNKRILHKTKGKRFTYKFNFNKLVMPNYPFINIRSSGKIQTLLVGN
# In short: as §1
# ETV6 = ETV6 (Homo sapiens, UniProt P41212 1-452)
# In short: as §1
# Sequence of ETV5 (P41161 whole entry): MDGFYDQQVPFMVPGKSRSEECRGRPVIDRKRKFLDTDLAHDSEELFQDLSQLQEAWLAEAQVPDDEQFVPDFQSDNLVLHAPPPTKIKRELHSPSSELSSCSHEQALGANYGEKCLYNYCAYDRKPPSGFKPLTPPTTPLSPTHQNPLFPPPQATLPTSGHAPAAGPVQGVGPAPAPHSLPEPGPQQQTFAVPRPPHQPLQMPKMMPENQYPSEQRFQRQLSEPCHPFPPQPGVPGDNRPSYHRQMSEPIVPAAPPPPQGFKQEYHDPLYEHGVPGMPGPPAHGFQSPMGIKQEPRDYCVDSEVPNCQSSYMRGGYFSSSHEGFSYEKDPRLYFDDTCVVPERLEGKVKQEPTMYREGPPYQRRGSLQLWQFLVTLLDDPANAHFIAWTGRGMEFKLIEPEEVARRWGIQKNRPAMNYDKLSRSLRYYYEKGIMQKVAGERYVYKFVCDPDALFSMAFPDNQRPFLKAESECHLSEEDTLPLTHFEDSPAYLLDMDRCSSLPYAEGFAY
# Sequence of ETV1 (P50549 whole entry): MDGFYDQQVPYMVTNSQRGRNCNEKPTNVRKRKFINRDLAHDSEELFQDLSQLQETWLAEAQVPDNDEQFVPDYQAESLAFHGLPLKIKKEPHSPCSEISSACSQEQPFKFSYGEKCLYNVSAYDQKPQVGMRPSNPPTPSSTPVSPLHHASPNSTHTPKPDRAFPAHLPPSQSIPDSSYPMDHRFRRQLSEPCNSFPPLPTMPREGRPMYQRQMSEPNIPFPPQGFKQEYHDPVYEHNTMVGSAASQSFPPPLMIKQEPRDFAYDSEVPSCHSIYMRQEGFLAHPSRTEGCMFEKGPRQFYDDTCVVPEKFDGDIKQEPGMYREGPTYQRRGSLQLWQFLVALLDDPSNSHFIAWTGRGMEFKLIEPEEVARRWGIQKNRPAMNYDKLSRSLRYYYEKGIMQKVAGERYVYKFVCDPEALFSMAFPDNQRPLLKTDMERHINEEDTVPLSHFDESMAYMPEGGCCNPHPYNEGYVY
# Sequence of ELF1 (P32519 whole entry): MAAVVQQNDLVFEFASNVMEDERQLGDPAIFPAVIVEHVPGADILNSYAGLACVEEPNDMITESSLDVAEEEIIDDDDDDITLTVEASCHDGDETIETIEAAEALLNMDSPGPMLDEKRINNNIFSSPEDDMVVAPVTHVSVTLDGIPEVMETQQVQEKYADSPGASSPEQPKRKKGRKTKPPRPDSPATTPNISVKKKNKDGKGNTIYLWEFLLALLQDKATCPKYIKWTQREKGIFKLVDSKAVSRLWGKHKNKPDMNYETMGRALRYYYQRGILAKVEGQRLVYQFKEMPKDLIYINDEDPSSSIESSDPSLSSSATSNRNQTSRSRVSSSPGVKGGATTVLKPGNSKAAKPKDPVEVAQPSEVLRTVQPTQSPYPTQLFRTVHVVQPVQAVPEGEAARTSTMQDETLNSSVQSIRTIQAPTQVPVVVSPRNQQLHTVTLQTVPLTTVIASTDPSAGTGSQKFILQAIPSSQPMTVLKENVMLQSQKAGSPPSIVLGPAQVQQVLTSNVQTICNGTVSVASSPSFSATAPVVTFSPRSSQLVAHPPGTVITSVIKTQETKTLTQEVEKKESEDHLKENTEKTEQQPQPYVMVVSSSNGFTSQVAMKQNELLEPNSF
# Sequence of ELF4 (Q99607 whole entry): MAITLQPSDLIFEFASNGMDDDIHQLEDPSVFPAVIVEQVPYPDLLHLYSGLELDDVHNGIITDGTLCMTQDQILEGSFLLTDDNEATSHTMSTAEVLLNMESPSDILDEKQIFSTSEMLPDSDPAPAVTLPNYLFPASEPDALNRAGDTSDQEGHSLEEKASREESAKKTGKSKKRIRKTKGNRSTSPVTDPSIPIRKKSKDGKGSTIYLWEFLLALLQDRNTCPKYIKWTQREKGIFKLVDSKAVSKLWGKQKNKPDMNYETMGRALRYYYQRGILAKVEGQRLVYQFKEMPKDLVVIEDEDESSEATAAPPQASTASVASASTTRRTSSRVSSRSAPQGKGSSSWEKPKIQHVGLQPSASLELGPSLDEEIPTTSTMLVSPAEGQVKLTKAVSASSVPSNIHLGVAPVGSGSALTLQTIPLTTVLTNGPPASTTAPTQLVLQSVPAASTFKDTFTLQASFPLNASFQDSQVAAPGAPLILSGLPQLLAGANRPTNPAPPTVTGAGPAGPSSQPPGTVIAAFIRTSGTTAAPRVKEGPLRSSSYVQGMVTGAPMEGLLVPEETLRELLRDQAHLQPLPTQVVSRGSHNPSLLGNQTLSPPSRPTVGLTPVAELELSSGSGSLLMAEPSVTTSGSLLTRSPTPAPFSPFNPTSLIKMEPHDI
# Sequence of SPIB (Q01892 whole entry): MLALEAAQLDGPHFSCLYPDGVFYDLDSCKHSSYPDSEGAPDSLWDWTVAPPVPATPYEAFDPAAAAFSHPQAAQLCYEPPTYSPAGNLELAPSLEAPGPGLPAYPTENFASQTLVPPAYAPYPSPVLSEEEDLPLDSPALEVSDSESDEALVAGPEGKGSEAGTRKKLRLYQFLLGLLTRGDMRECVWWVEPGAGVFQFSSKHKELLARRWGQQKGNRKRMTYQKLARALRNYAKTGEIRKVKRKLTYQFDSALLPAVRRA
# Sequence of ETV6 (P41212 whole entry): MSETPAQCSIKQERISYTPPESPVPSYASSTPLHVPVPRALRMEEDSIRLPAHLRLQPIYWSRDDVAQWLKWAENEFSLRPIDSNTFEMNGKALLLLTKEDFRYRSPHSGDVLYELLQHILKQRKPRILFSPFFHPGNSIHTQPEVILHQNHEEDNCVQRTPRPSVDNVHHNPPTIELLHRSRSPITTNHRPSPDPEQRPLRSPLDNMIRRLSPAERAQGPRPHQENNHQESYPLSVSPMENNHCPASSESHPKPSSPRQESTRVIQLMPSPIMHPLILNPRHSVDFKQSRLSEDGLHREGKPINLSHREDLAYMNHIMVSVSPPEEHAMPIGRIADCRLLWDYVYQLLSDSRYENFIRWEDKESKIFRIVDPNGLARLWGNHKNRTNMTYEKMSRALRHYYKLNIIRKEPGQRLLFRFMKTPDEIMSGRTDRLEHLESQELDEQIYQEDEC
sequence,measurement,setting,value
GGCTAC,binding signal,ELK1,"1.12 fold enrichment (6-mer frequency, TF over GST control)"
same,binding signal,GABPA,"1.18 fold enrichment (6-mer frequency, TF over GST control)"
same,binding signal,ERG,"1.09 fold enrichment (6-mer frequency, TF over GST control)"
same,binding signal,ELF1,"1.26 fold enrichment (6-mer frequency, TF over GST control)"
same,binding signal,EHF,"1.07 fold enrichment (6-mer frequency, TF over GST control)"
same,binding signal,SPIB,"1.16 fold enrichment (6-mer frequency, TF over GST control)"
same,binding signal,FEV,"1.1 fold enrichment (6-mer frequency, TF over GST control)"
same,binding signal,ETV5,"1.22 fold enrichment (6-mer frequency, TF over GST control)"
same,binding signal,ELF4,"1.17 fold enrichment (6-mer frequency, TF over GST control)"
same,binding signal,ELK4,"1.1 fold enrichment (6-mer frequency, TF over GST control)"
same,binding signal,ELF3,"1.18 fold enrichment (6-mer frequency, TF over GST control)"
same,binding signal,ETV1,"1.12 fold enrichment (6-mer frequency, TF over GST control)"
same,binding signal,ERF,"1.12 fold enrichment (6-mer frequency, TF over GST control)"
same,binding signal,ETV3L,"1.16 fold enrichment (6-mer frequency, TF over GST control)"
same,binding signal,ETS2,"1.2 fold enrichment (6-mer frequency, TF over GST control)"
same,binding signal,SPDEF,"1.22 fold enrichment (6-mer frequency, TF over GST control)"
same,binding signal,ETV7,"1.26 fold enrichment (6-mer frequency, TF over GST control)"
same,binding signal,ETV3,"1.07 fold enrichment (6-mer frequency, TF over GST control)"
same,binding signal,ETV6,"1.2 fold enrichment (6-mer frequency, TF over GST control)"
